Results published in PubChem BioAssay (Tox21).
Values joined by “and” are separate entries in the source; they are usually repeats but may differ in a detail not shown here. Equal entries are not always repeated. Inconclusive results are not listed. A call without a number means that no potency is given here. A structure can be active in one record and inactive in another. Active and inactive are the calls of the source. The call rests on the fitted dose curve; in most records, active means well fitted curve in the direction sought with a large enough effect in the repeat runs; inconclusive means weak or mixed curves; inactive means no such curve, though single readings can be large; an effect the other way counts as inactive or inconclusive.

Legend:
[1] = Human pregnane X receptor (PXR) small molecule agonists, qHTS cell viability counter screen (AID 1346977); further: nearly all actives have a fitted effect of over 50% in size; further: potency means the concentration at half of the fitted maximal effect
Method in brief: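 After a 5hr pre-incubation, PXR-Luc HepG2 cells received compounds plus positive control in DMSO and were kept 24hr at 37C. Cell viability was quantified by fluorescence from CellTiter-Fluor added for the final hour.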

[2] = Caspase-3/7 induction in HepG2 cells by small molecules, qHTS assay (AID 1346978); further: nearly all actives have a fitted effect of over 15% in size; further: potency means the concentration at half of the fitted maximal effect
Method in brief: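 Caspase-3/7 induction was measured by Caspase-Glo 3/7 luminescence (30 min, room temperature) after a 17 hr compound exposure of wild-type HepG2 cells seeded at 2,000 per well and pre-incubated 5 hr.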

[3] = Caspase-3/7 induction in CHO-K1 cells by small molecules, qHTS cell viability counter screen (AID 1346979); further: nearly all actives have a fitted effect of over 35% in size; further: potency means the concentration at half of the fitted maximal effect
Method in brief: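 Multiplexed with Caspase-Glo 3/7 in CHO-K1 cells, this counter screen added CellTiter-Fluor after 16hr of compound exposure and recorded fluorescence 1hr later.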

[4] = Caspase-3/7 induction in CHO-K1 cells by small molecules, qHTS assay (AID 1346980); further: nearly all actives have a fitted effect of over 15% in size
Method in brief: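 Luminescent Caspase-Glo 3/7 read (30min, room temperature) quantified apoptosis induction. Cells were wild-type CHO-K1, treated with compound for 17hr at 37 C and 5% CO2.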

[5] = Caspase-3/7 induction in HepG2 cells by small molecules, qHTS cell viability counter screen (AID 1346981); further: nearly all actives have a fitted effect of over 30% in size; further: potency means the concentration at half of the fitted maximal effect
Method in brief: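 After a 5-hr attachment period at 37 C and 5% CO2, wild-type HepG2 cells received compounds in DMSO. Sixteen hours later CellTiter-Fluor was dispensed and the fluorescent signal quantified after a further hour.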

[6] = biological target: Nuclear receptor subfamily 1 group I member 2 (Homo sapiens) (UniProt O75469); assay: Human pregnane X receptor (PXR) small molecule agonists, qHTS assay (AID 1346982); further: nearly all actives have a fitted effect of over 35% in size; further: potency means the concentration at half of the fitted maximal effect
Method in brief: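 Tox21 qHTS; PXR-Luc HepG2; compounds pinned from DMSO; 24 hr, 37 C; ONE-Glo luciferase detection, 30 min room temperature.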

[7] = biological target: Cytochrome P450 2D6 (Homo sapiens) (UniProt P10635); assay: Cytochrome P450 Family 2 Subfamily D Member 6 (CYP2D6) small molecule antagonists: luciferase reporter qHTS assay (AID 1671196); further: nearly all actives have a fitted effect of over 50% in size; further: potency means the concentration at half of the fitted maximal effect
Method in brief: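 Room-temperature luminescent CYP2D6 activity assay: compound preincubated 10 min with enzyme–substrate mix, NADPH-initiated reaction 1 h, detection reagent 20 min before reading.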

[8] = biological target: Nuclear receptor subfamily 1 group I member 2 (Rattus norvegicus) (UniProt Q9R1A7); assay: Rat pregnane X receptor (rPXR) activation by small molecules, qHTS assay (AID 1346983); settings: rPXR luciferase reporter cells, One-Glo luminescence, 24 h; max activation: stronger effect = higher value; further: nearly all actives have a fitted effect of over 20% in size
Method in brief: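 Luminescent readout (One-Glo luciferase, 30 min room temperature) followed 24 hr compound treatment at 37 C of rPXR cells plated 2,000 per well and preincubated 5hr; qHTS format with compounds delivered in DMSO.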

[9] = biological target: Nuclear receptor subfamily 1 group I member 2 (Homo sapiens) (UniProt O75469); assay: CYP3A4 induction through human pregnane X receptor (PXR) by small molecules, qHTS assay (AID 1346984); further: nearly all actives have a fitted effect of over 40% in size; further: potency means the concentration at half of the fitted maximal effect
Method in brief: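 Cells (DPX-2; HepG2 with PXR element plus CYP3A4-promoter luciferase) settled 5hr, then were treated 24hr at 37C. A 3hr, 3uM-final Luciferin-IPA step preceded luminescence measurement with One-Glo.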

[10] = biological target: Nuclear receptor subfamily 1 group I member 2 (Homo sapiens) (UniProt O75469); assay: Human pregnane X receptor (PXR) activation by small molecules, qHTS assay (AID 1346985); further: nearly all actives have a fitted effect of over 40% in size; further: potency means the concentration at half of the fitted maximal effect
Method in brief: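 DPX-2 cells (HepG2 co-transfected with a PXR response element and a CYP3A4-promoter luciferase construct) were seeded at 2,000 per well, rested 5 hr at 37C, then exposed to DMSO-dissolved compounds for 24 hr. Activation was read as luciferase luminescence.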

Chain of Cytochrome P450 2D6 (Homo sapiens) (P10635 whole entry, looked up): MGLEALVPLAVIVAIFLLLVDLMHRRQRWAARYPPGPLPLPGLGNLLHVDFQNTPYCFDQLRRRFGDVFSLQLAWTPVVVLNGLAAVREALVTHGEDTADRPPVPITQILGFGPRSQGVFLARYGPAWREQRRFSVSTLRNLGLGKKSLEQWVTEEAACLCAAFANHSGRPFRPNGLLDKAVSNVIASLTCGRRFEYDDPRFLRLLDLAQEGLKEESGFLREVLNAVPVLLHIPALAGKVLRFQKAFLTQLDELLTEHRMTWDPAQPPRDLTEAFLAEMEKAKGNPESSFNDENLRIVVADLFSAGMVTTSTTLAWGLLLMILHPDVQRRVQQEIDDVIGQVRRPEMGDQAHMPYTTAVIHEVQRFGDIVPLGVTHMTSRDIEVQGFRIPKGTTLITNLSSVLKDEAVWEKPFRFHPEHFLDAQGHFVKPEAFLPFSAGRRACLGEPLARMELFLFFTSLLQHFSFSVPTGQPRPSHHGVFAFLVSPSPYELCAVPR
Chain of Nuclear receptor subfamily 1 group I member 2 (Rattus norvegicus) (Q9R1A7 whole entry, looked up): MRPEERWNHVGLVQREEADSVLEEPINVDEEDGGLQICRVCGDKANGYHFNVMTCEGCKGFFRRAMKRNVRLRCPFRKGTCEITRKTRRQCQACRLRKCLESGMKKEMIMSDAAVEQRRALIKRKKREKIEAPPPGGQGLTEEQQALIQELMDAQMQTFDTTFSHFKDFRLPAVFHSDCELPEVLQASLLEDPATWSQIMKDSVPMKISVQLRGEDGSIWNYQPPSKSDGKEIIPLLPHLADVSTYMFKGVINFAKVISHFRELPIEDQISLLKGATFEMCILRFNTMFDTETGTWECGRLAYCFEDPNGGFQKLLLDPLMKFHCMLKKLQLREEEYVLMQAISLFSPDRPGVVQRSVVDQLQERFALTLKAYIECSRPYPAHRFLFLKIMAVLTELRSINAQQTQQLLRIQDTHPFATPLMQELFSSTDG
Chain of Nuclear receptor subfamily 1 group I member 2 (Homo sapiens) (O75469 whole entry, looked up): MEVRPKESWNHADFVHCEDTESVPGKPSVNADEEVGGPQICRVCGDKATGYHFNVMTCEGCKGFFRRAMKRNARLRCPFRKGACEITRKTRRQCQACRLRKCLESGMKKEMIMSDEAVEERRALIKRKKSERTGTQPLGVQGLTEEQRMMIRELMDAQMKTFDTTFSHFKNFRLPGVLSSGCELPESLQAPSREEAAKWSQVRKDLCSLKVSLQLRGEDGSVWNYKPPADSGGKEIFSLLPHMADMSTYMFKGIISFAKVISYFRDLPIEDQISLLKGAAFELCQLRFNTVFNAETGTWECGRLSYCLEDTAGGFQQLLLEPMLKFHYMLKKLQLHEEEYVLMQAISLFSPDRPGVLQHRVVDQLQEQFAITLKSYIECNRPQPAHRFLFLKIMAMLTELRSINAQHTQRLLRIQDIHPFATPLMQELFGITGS

Compound | Potency [1] | Potency [2] | Potency [3] | Potency [4] | Potency [5] | Potency [6] | Potency [7] | max activation [8] | Potency [9] | Potency [10]
CCCc1c(OCCCCc2nn[nH]n2)ccc(C(C)=O)c1O | inactive | inactive | inactive | inactive | inactive | 61.1 µM (active) and inactive | inactive |  |  | 
O=C(OCc1ccccc1)c1ccccc1O | inactive | inactive | inactive | inactive | inactive | inactive | inactive |  |  | 
CC1=CCC(C(C)(C)O)CC1 (stereo unspecified) | inactive | inactive | inactive | inactive | inactive | 54.8 µM (active) and inactive | inactive | -1.16% (inactive) | inactive | inactive
Cc1cccc(N(C)C(=S)Oc2ccc3ccccc3c2)c1 | inactive | inactive | inactive | inactive | inactive | 17.2 µM (active) and 11.9 µM (active) | inactive | 2.58% (inactive) | 5.01 µM (active) | 8.91 µM (active)
O=C(/C=C/c1ccccc1)OCc1ccccc1 | inactive | inactive | inactive | inactive | inactive | inactive | inactive | -0.887% (inactive) |  | inactive
COc1c(Cl)c(Cl)c(Cl)c(Cl)c1Cl | inactive | inactive | inactive | inactive | inactive | inactive | inactive |  |  | 
CN1C(C(=O)Nc2ccccn2)=C(O)c2ccccc2S1(=O)=O | inactive | inactive | inactive | inactive | inactive |  | 40.3 µM (active) and inactive | -2.52% (inactive) | inactive | inactive
CC(=O)Oc1ccccc1C(=O)Nc1ncc([N+](=O)[O-])s1 | 12.4 µM (active) and 16.8 µM (active) | inactive | 12.4 µM (active) and 18.8 µM (active) | inactive |  | 11.1 µM (active) and 2.11 µM (active) | 7.25 µM (active) and 7.76 µM (active) | -18.4% (inactive) | inactive | inactive
COC(C)COC(C)COC(C)CO (stereo unspecified) | inactive | inactive | inactive | inactive | inactive | inactive | inactive |  |  | 
COc1cccc2c1C(=O)c1c(O)c3c(c(O)c1C2=O)C[C@@](O)(C(=O)CO)C[C@@H]3O[C@H]1C[C@H](N)[C@H](O)[C@H](C)O1 | 1.72 µM (active) and 6.68 µM (active) | 5.96 µM (active) | 9.67 µM (active) and 21.1 µM (active) | inactive | 3.85 µM (active) and 11.9 µM (active) | inactive |  | -0.0344% (inactive) and 3.76% (inactive) | inactive | inactive
O=C(O)c1ccccc1Nc1cccc(C(F)(F)F)c1 | inactive | inactive | inactive | inactive | inactive | 30.6 µM (active) and inactive | inactive |  |  | 
OC1CCCCCCCCCCC1 | inactive | inactive | inactive | inactive |  | 61.7 µM (active) and inactive | inactive |  |  | 
CC(C)=CCCC(C)CCO (stereo unspecified) | inactive | inactive | inactive | inactive | inactive | inactive | inactive |  |  | 
CC1=CC2C3CC(C=C3C)C2C1 (stereo unspecified) | inactive | inactive | inactive | inactive | inactive | inactive and 27.3 µM (active) | inactive |  |  | 
c1ccc2sc(SSN3CCOCC3)nc2c1 | inactive | inactive | 61 µM (active) and 61.1 µM (active) | inactive |  | 61 µM (active) and 68.6 µM (active) |  |  |  | 
CC(C)(C)NC(=O)[C@H]1CC[C@H]2[C@@H]3CC[C@H]4NC(=O)C=C[C@]4(C)[C@H]3CC[C@]12C | inactive | inactive | inactive | inactive | inactive | 48.6 µM (active) | inactive | -2.95% (inactive) | inactive | inactive
C=C(C)C(=O)OCCOC(=O)C(=C)C | inactive | inactive | inactive | inactive |  | inactive | inactive |  |  | 
O=C(c1ccc(OCCN2CCCCC2)cc1)c1c(-c2ccc(O)cc2)sc2cc(O)ccc12 | 21.7 µM (active) and 24.3 µM (active) and 23.7 µM (active) | 68.7 µM (active) and inactive | 54.5 µM (active) and 61.1 µM (active) and 26.6 µM (active) | inactive | 61.2 µM (active) and 61.1 µM (active) |  |  |  |  | 
c1ccc2cc(Nc3ccc(Nc4ccc5ccccc5c4)cc3)ccc2c1 | inactive | inactive | inactive | inactive |  | inactive | inactive |  |  | 
C=CC(C)(CCC=C(C)C)OC(C)=O (stereo unspecified) | inactive | inactive | inactive | inactive | inactive | inactive | inactive |  |  | 
COc1cc([C@@H]2c3cc4c(cc3[C@H](O)[C@H]3COC(=O)[C@H]23)OCO4)cc(OC)c1OC | inactive | inactive | 8.6 nM (active) and 21.1 nM (active) | inactive |  | 0.0485 µM (active) | inactive |  |  | 14.1 µM (active)
Nc1ccc(Cl)cc1Cl | inactive | inactive | inactive | inactive |  | inactive | inactive |  |  | 

Compound | Potency [1] | Potency [2] | Potency [3] | Potency [4] | Potency [5] | Potency [6] | Potency [7] | max activation [8] | Potency [9] | Potency [10]
O=CCCCC=O | inactive | inactive | inactive | inactive |  | inactive | inactive | 4.17% (inactive) | inactive | inactive
OC[C@H]1O[C@@H]2O[C@H]3[C@H](O)[C@@H](O)[C@@H](O[C@H]4[C@H](O)[C@@H](O)[C@@H](O[C@H]5[C@H](O)[C@@H](O)[C@@H](O[C@H]6[C@H](O)[C@@H](O)[C@@H](O[C@H]7[C@H](O)[C@@H](O)[C@@H](O[C@H]8[C@H](O)[C@@H](O)[C@@H](O[C@H]1[C@H](O)[C@H]2O)O[C@@H]8CO)O[C@@H]7CO)O[C@@H]6CO)O[C@@H]5CO)O[C@@H]4CO)O[C@@H]3CO | inactive | inactive | inactive | inactive |  | inactive |  | -2.34% (inactive) | inactive | inactive
COC(=O)Nc1nc2ccc(S(=O)c3ccccc3)cc2[nH]1 (stereo unspecified) | inactive | inactive | 8.41 µM (active) | inactive | inactive | 68.5 µM (active) and 8.41 µM (active) | inactive |  |  | 
C[C@]12CCC(=O)C=C1CC[C@@H]1[C@@H]2C(=O)C[C@@]2(C)[C@H]1CC[C@]2(O)C(=O)CO | inactive | inactive | inactive | inactive |  | inactive | inactive | 0.346% (inactive) | inactive | inactive
COC(=O)C1=C(C)NC(C)=C(C(=O)OCCN(C)Cc2ccccc2)C1c1cccc([N+](=O)[O-])c1 (stereo unspecified) | 27.1 µM (active) and 26.6 µM (active) | inactive | 30.5 µM (active) and 26.6 µM (active) | inactive | 48.3 µM (active) and 26.6 µM (active) |  |  |  |  | 
CN(C)CCC=C1c2ccccc2CCc2ccccc21 | 44.7 µM (active) and 48.6 µM (active) and 26.6 µM (active) | 68.6 µM (active) and inactive | 61.1 µM (active) | inactive | inactive | 19.3 µM (active) and inactive | 2.52 µM (active) and 5.64 µM (active) and 5.49 µM (active) |  |  | 
NNc1ccc(C(=O)O)cc1 | inactive | inactive | inactive | inactive | inactive | 43.9 nM (active) and 27.6 nM (active) |  |  |  | 
COC(=O)c1ccccc1 | inactive | inactive | inactive | inactive |  | inactive | inactive |  |  | 
CC(C)OC(=O)C(C)(C)Oc1ccc(C(=O)c2ccc(Cl)cc2)cc1 | inactive | inactive | 54.5 µM (active) | inactive | inactive | 27.3 µM (active) | inactive |  |  | 
O=C(COc1ccc(Cl)cc1)N1CCN(Cc2ccc3c(c2)OCO3)CC1 | inactive | inactive | inactive | inactive | inactive | 34.4 µM (active) and inactive | 1.59 µM (active) and 2.45 µM (active) | 0.0978% (inactive) | inactive | inactive
O=C1OC2(c3cc(Br)c(O)c(Br)c3Oc3c2cc(Br)c(O)c3Br)c2c(Cl)c(Cl)c(Cl)c(Cl)c21 | 2.51 µM (active) and 11.7 µM (active) | inactive | 6.87 µM (active) and 14.8 µM (active) | inactive | 9.7 µM (active) and 16.6 µM (active) | inactive | 24.2 µM (active) |  |  | 
C#C[C@]1(O)CC[C@H]2[C@@H]3CCc4cc(OC)ccc4[C@H]3CC[C@@]21C | inactive | inactive | 27.3 µM (active) and 18.8 µM (active) | inactive |  | 21.7 µM (active) and 18.8 µM (active) | inactive | 4.03% (inactive) | inactive | 
c1ccc2c(c1)c1cccc3ccc4cccc2c4c31 | inactive | inactive | inactive | inactive | inactive | inactive |  |  |  | 
Brc1cc(Oc2cc(Br)c(Br)c(Br)c2Br)c(Br)c(Br)c1Br | inactive | inactive | inactive | inactive | inactive | 9.73 µM (active) | inactive |  |  | 
C/C=C/C(=O)O | inactive | inactive | inactive | inactive | inactive | inactive | inactive |  |  | 
CCCC(=O)O | inactive | inactive | inactive | inactive | inactive | inactive | inactive | -1.54% (inactive) | inactive | inactive
CC(=O)c1ccccn1 | inactive | inactive | inactive | inactive | inactive | inactive | inactive |  |  | 
O=Cc1ccccc1O | inactive | inactive | inactive |  | inactive | inactive | inactive |  |  | 
O=CCc1ccccc1 | inactive | inactive | inactive |  | inactive | inactive | inactive |  |  | 
CCCCC(CC)COC(=O)c1ccc(N(C)C)cc1 (stereo unspecified) | inactive | inactive |  | inactive | inactive | inactive and 54.5 µM (active) | 30.9 µM (active) | -1.01% (inactive) | inactive | inactive
OCCO | inactive | inactive | inactive |  | inactive | inactive | 34.6 µM (active) and inactive |  |  | 
